Experimental data published in PubChem BioAssay (NCI).
This is part of a sample that, as a whole, favours compounds with a hit. Of some 79,000 tested, about 15% had one in any assay. Cut-off read from the data, not from the text of the source: active = growth inhibition above about 70%; inactive = the rest.

Tests used:
[1] = NCI Yeast Anticancer Drug Screen. Data for the rad50 strain (AID 155);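 note: 0% = growth of vehicle-only cultures of the same strain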; conditions: S. cerevisiae rad50 strain growth inhibition; at 50.0 µM; stronger effect = higher value
Procedure, shortened: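 DNA repair mutant yeast, compound exposure, growth read-out; inhibition is taken relative to vehicle.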

[2] = NCI Yeast Anticancer Drug Screen. Data for the mec2-1 strain (AID 157); conditions: S. cerevisiae mec2-1 strain, at 50.0 µM, stronger effect = higher value
Procedure, shortened: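 Using mec2-1 yeast: add compound, measure growth, express inhibition versus vehicle-treated cultures.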

[3] = NCI Yeast Anticancer Drug Screen. Data for the sgs1 mgt1 strain (AID 161);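 note: 0% = growth of cultures given vehicle only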; conditions: S. cerevisiae sgs1 mgt1 strain, at 50.0 µM, stronger effect = higher value
Procedure, shortened: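 This yeast growth screen uses a strain with defined DNA-repair lesions; compound-treated growth is compared with vehicle-treated growth.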

[4] = NCI Yeast Anticancer Drug Screen. Data for the cln2 rad14 strain (AID 165);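 note: 0% = growth equal to vehicle treated cultures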; conditions: S. cerevisiae cln2 rad14 strain, at 50.0 µM, stronger effect = higher value
Procedure, shortened: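 Yeast strain cln2 rad14, bearing defects in cell cycle control and DNA repair, serves as the test system; values reflect growth inhibition compared with vehicle.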

[5] = NCI Yeast Anticancer Drug Screen. Data for the bub3 strain (AID 167); conditions: S. cerevisiae bub3 mutant strain, at 50.0 µM, stronger effect = higher value
Procedure, shortened: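 In this screen, a yeast mutant lacking normal mitotic checkpoint function is challenged with compound. Relative growth versus vehicle gives the inhibition value.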

[6] = NCI Yeast Anticancer Drug Screen. Data for the mlh1 rad18 strain (AID 175); conditions: S. cerevisiae mlh1 rad18 strain growth inhibition; at 50.0 µM; stronger effect = higher value
Procedure, shortened: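 Steps: expose repair-defective yeast to compound; measure growth; express inhibition against vehicle-treated controls.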

Measured: growth inhibition

COc1ccc(C(O)(c2ccccc2)c2nccc3ccccc23)cc1 (stereo unspecified)
inactive: [1] 6.6% | [2] 3.75% | [3] 30.4% | [4] 1.45% | [5] 10.3% | [6] -9.4%

COc1cccc(Nc2nc(NS(=O)(=O)c3cc(C)c(Cl)cc3S)n[nH]2)c1
inactive: [1] -7.6% | [2] -2.3% | [3] -6.25% | [4] 7.95% | [5] 16.1% | [6] 15.8%

Cc1ccc(S(=O)(=O)NN=C2CC3C4CCC5C4CC3C25)cc1 (stereo unspecified)
inactive: [1] 21.9% | [2] -4.5% | [3] 15.9% | [4] 12% | [5] -13.5% | [6] 7.1%

CCC/C(=N/O)C(=O)OCC
inactive: [1] -3.4% | [2] 14.9% | [3] 6.4% | [4] 6.25% | [5] 4.4% | [6] -4.6%

C/C(=N\NC(N)=O)c1cc2cc([N+](=O)[O-])ccc2oc1=O
inactive: [1] -2.2% | [2] 23.6% | [3] 16.1% | [4] -7.85% | [5] -12.6% | [6] 8.5%

CCCC(=O)OC(C)CC(C)C (stereo unspecified)
inactive: [1] 6% | [2] -13.7% | [3] -12.2% | [4] -10.8% | [5] 2.2% | [6] 1.95%

c1ccc(N2CCN(CCCN3CCc4c([nH]c5ccccc45)C3c3cccnc3)CC2)cc1 (stereo unspecified)
inactive: [1] -5.55% | [2] -18.1% | [3] -18.8% | [4] 14.1% | [5] -7.9% | [6] -1.8%

CCCCCCCCCCCCCCOc1ccc2ccccc2c1
inactive: [1] 21.5% | [2] 6.7% | [3] 6.5% | [4] -10.4% | [5] -6.05% | [6] -4%

Cc1ccc(C(=O)NO)cc1
inactive: [1] 28.8% | [2] -5.6% | [3] 7.65% | [4] -4.65% | [5] 13.8% | [6] 17.5%

Cc1cc(N=Nc2ccc(O)c3ncccc23)c2ccccc2n1
inactive: [1] 9.5% | [2] 6.85% | [3] 22.8% | [4] -4.9% | [5] 18% | [6] 19.1%

Nc1ccccc1SC1CC(=O)N(c2cccc(Cl)c2)C1=O (stereo unspecified)
inactive: [1] -10.6% | [2] -25.4% | [3] -4.7% | [4] -7.3% | [5] -1.05% | [6] -25.1%

CC(=O)Nc1cc(C)ccn1
inactive: [1] 1.2% | [2] 0.6% | [3] 10.6% | [4] -35% | [5] -2.95% | [6] 19.4%

CC(=O)OCc1cc(=O)n2c([nH]c3ccccc32)c1C#N
inactive: [1] 11.1% | [2] 10.6% | [3] -24.6% | [4] -15.5% | [5] -26.3% | [6] -2.6%

CC(=O)OC1OC(C)C(OC(=O)c2ccccc2)C1OC(C)=O (stereo unspecified)
inactive: [1] 21.1% | [2] -3.15% | [3] 2.3% | [4] -1.25% | [5] 6.25% | [6] 33.6%

NC(=O)N/N=C/c1cccc(O)c1O
inactive: [1] 6% | [2] -6.2% | [3] -24.7% | [4] -10.2% | [5] -2.9% | [6] 5.75%

O=C(Nc1cccc(Cl)c1)OCC#CCOC(=O)Nc1cccc(Cl)c1
inactive: [1] -4% | [2] 11.6% | [3] 1.95% | [4] -10.8% | [5] 0.85% | [6] 11.2%

O=C(CCc1cc(O)cc(O)c1)NCCc1cc(O)cc(O)c1
inactive: [1] 6.55% | [2] 5.9% | [3] 17.4% | [4] 26.4% | [5] 8.8% | [6] -46%

O=C1OC(c2ccc([N+](=O)[O-])cc2)=N/C1=C\c1ccc(Cl)c(Cl)c1
inactive: [1] 31.9% | [2] 21.8% | [3] 43.6% | [4] 28.1% | [5] 25.2% | [6] 46.2%

CCCCOC(=O)C(=O)C(CC(C(=O)Cc1ccccc1)c1ccccc1)C(=O)C=C(C)C (stereo unspecified)
inactive: [1] -0.1% | [2] -5.3% | [3] -0.7% | [4] -12.1% | [5] 27.2% | [6] -18.2%

CCCCCc1c(C)[nH]n(C(N)=NCCSCc2nc[nH]c2C)c1=O
inactive: [1] 31.5% | [2] -0.8% | [3] 35% | [4] 22.4% | [5] -22.5% | [6] 25.2%

O=C1c2ccccc2C(=Cc2cccnc2)c2ccccc21
inactive: [1] 35.3% | [2] 31.9% | [3] 30.1% | [4] 20.2% | [5] 55.1% | [6] 40.7%

BrCCCCCOc1ccc(-c2c3ccccc3c(-c3ccc(OCCCCCBr)cc3)c3ccccc23)cc1
inactive: [1] 11.4% | [2] 18.1% | [3] 12.8% | [4] 0.05% | [5] -12.9% | [6] 12.8%

CN(C)c1nc(Cl)nc2c1ncn2-c1ccccc1
inactive: [1] 9.85% | [2] -23.2% | [3] 3.1% | [4] -10.7% | [5] -31.4% | [6] -5.1%

O=[N+]([O-])c1ccc(C=NCCO)cc1
inactive: [1] 8.75% | [2] 8.55% | [3] 3.7% | [4] -1% | [5] 9.2% | [6] -5.4%

Clc1cccc(NCNC2Nc3ccccc3N2)c1
inactive: [1] 39% | [2] 20% | [3] 6.6% | [4] -14.3% | [5] 18.1% | [6] 27.9%

CSc1cc(Br)ccc1-n1c(C(=O)c2ccccc2)c(SC)n(-c2ccccc2)c1=O
inactive: [1] -0.05% | [2] 21.3% | [3] 20.6% | [4] 7.65% | [5] 15.7% | [6] 5.05%

CCOC1OC(C2COC(=S)O2)C(O)C1O (stereo unspecified)
inactive: [1] 9.35% | [2] -2.15% | [3] 7.85% | [4] -4.1% | [5] -0.15% | [6] 13.6%

c1ccc2c(c1)cnc1cc3c(cc12)ncc1ccccc13
inactive: [1] 8.05% | [2] 19.9% | [3] 9.3% | [4] 14.8% | [5] -6.45% | [6] 28.8%

O=C(O)Cc1ccc2ccccc2c1Br
inactive: [1] -8.5% | [2] 13.1% | [3] 1.8% | [4] 22.8% | [5] -8.6% | [6] 14.3%

CC1(C)[C@@H]2CC[C@]1(C)[C@H](OC(=O)/C=C/c1ccccc1)C2
inactive: [1] 1.9% | [2] -39.8% | [3] -11.4% | [4] 8.5% | [5] -16% | [6] -1.5%

CC(=O)Oc1cc2c(cc1OC(C)=O)C(=O)c1cc3c(cc1C2=O)OCO3
inactive: [1] -31.7% | [2] -10.9% | [3] -1.3% | [4] -17.2% | [5] -6.5% | [6] -12%

COc1cc2cccc(N=Cc3cccc(OC)c3OC(C)C)c2cc1OC
inactive: [1] -20.9% | [2] -13.2% | [3] 11.6% | [4] 16.1% | [5] -4.6% | [6] -8.6%

CC1(C)COC(c2c(F)cccc2Cl)=N1
inactive: [1] 3% | [2] -13.8% | [3] 6.2% | [4] 22.4% | [5] 11.7% | [6] 13.2%

CC(C)CCCC(C)C1CCC2(C)C3=C(CCC12C)C1(C)CCC(O)C(C)(C)C1CC3=O (stereo unspecified)
inactive: [1] -0.35% | [2] -0.5% | [3] -18.6% | [4] 1.85% | [5] 2.1% | [6] -5.45%

CCCCN(CCCC)C(=O)OCC
inactive: [1] 30.2% | [2] 8.3% | [3] 6.35% | [4] 12.4% | [5] 19.2% | [6] 14.5%

CCCCCOc1ccc(/C=C\C(=O)O)cc1
inactive: [1] 11.3% | [2] 2.55% | [3] -11.2% | [4] -6.75% | [5] -18.4% | [6] -6.35%

COC(=O)c1cc(=O)c2ccc(Cl)cc2[nH]1
inactive: [1] -8.05% | [2] 4.05% | [3] -10.9% | [4] -14.6% | [5] -18.3% | [6] -25.3%

Cc1nc(/N=C(/N)N(C)C)[nH]c(=O)c1C
inactive: [1] 1.7% | [2] -27.6% | [3] -11.6% | [4] 3.7% | [5] 4.05% | [6] 19.9%

CCOC(=S)SC(=S)SC(=S)OCC
inactive: [1] 1.15% | [2] -27.1% | [3] 2.6% | [4] -27.8% | [5] -7.75% | [6] -22.2%

O=C(Nc1ccc2ccccc2c1)C1CC1
inactive: [1] 0.2% | [2] -13.3% | [3] -9.15% | [4] -68.8% | [5] -33.1% | [6] -6.65%

C[N+](C)(C)CC(=O)NN
inactive: [1] 10.1% | [2] -0.8% | [3] -21.7% | [4] -17.6% | [5] -18% | [6] 38.6%
